# Records with an inconclusive call do not appear. Values without a mark were called inactive. Active and inactive are the calls of the source. Calls come from the whole dose curve; as a rule, active = well fitted curve in the direction sought with a large enough effect in the repeat runs; inconclusive = weak or mixed curves; inactive = no such curve, though single readings can be large; an effect the other way counts as inactive or inconclusive.
# Experiment: qHTS RealTime-Glo MT Cell Viability Assay in HEK293 cells - 8 hour (AID 1224887); note: nearly all actives have a fitted effect of over 50% in size; for activity change, negative = cytotoxicity: top concentration of the series differs between compounds
# Details: RealTime-Glo luminescence; series mostly up to 76.8 µM; activity change, negative = cytotoxicity: at the top concentration
# Method in brief: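 Kinetic, non-lysing viability readout. Seed HEK293 (600/well) with reagent, incubate 5 h at 37 C/5% CO2, pin 23 nL compound in DMSO, incubate at 37 C, read luminescence at 0, 8, 16, 24, 32, 40 h.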
# % is set by controls: 0 for no effect and ±100 for the full control effect; potency is the fitted concentration of half-maximal effect.
Structure (SMILES),"activity change, negative = cytotoxicity",Potency
O=C(Nc1ccccc1)c1cc(Cl)ccc1O,-10.2%,–
C/C=C/C(=O)OCC(C)C,1.72%,–
CN1CCN(CCCN2c3ccccc3Sc3ccc(C(F)(F)F)cc32)CC1,–,23.9 µM (active)
CC(C)(C)c1cc(CCC(=O)OCCSCCOC(=O)CCc2cc(C(C)(C)C)c(O)c(C(C)(C)C)c2)cc(C(C)(C)C)c1O,-18.9% [at 35.3 µM],–
C=Cc1ccncc1,-0.894%,–
CCCCCN=C(N)N/N=C/c1c[nH]c2ccc(OC)cc12,–,8.49 µM (active)
O=C1CCCCCCCCCCCCCC1,-17.8%,–
CCN(CC)c1ccc(N=Nc2ccccc2)cc1,–,43.6 µM (active)
O=C1CCC/C=C\CCCCCCCCCC1,-20.8%,–
Brc1cc(Br)cc(Br)c1,1.96%,–
N#Cc1ccc(C/C(=N/NC(=O)Nc2ccc(OC(F)(F)F)cc2)c2cccc(C(F)(F)F)c2)cc1,-2.38%,–
CSc1nnc(C(C)(C)C)c(=O)[nH]1,0.116%,–
CCOC(=O)OC(=O)OCC,26%,–
CCCCCCCCCC[N+](C)(CCCCCCCCCC)CCC[Si](OC)(OC)OC,–,19.5 µM (active)
c1ccc2c(c1)-c1ccc3ccc4cccc5cc-2c1c3c45,-4.23% [at 35.3 µM],–
O=C(CCCCCCCCc1cccnc1)N1CCC(C=C(c2ccccc2)c2ccccc2)CC1,–,21.9 µM (active)
CCN(CC)c1ccc(C=O)c(O)c1,1.56%,–

Structure (SMILES),"activity change, negative = cytotoxicity",Potency
COc1cc(/C=C/C(=O)CC(=O)/C=C/c2ccc(O)c(OC)c2)ccc1O,–,6.96 µM (active)
CC(C=O)c1ccccc1 (stereo unspecified),-6.37%,–
C=CC(=O)O[C@H]1C[C@@H]2CC[C@@]1(C)C2(C)C,-0.472%,–
CCC1(C)C(=O)N(Cl)C(=O)N1Cl (stereo unspecified),2.11%,–
CN[C@H]1CC[C@@H](c2ccc(Cl)c(Cl)c2)c2ccc(S(N)(=O)=O)cc21,–,38.9 µM (active)
CC/C=C(\C)C=O,4.96%,–
O=C(Nc1ccc([N+](=O)[O-])cc1)Nc1ccc([N+](=O)[O-])cc1 (tested in a mixture with another compound),-14.6% [at 35.3 µM],–
CCCCCCCCCCCCS(=O)(=O)Cl,8.12% [at 15.8 µM],–
Cc1cccc2c1ccc1ccccc12,-1.49%,–
CC(=O)CC(N)=O,4.87%,–
CCc1cccc(C)c1N(C(=O)C(=O)O)C(C)COC (stereo unspecified),7.66%,–
CCC(=O)OC/C=C(\C)CCC=C(C)C,-2.41%,–
CCCC(C)C=O (stereo unspecified),1.37%,–
CC(O)(c1ccc(Cl)cc1)c1ccc(Cl)cc1,–,34.7 µM (active)
C=Cc1ccc(O)c(OC)c1,-3.48%,–
Cc1cc(Br)ccc1NC(=O)CCl,–,24.5 µM (active)
c1ccc2cc3c4ccccc4c4ccccc4c3cc2c1,2.98%,–

# Experiment: A CellTox Green Cytotoxicity Assay to monitor cytotoxicity in HEK293 cells - 16 hour (AID 1224888); note: nearly all actives have a fitted effect of over 35% in size
# Details: CellTox Green fluorescence; series mostly up to 76.8 µM; activity change: at the top concentration
# Method in brief: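 Real-time, in one plate: 600 HEK293 cells/well with dead-cell DNA dye, pinned compound after 5 h, 37 C incubation over 40 h; viable cells give no appreciable fluorescence.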
Structure (SMILES),activity change,Potency
O=C(Nc1ccccc1)c1cc(Cl)ccc1O,19.5%,–
Cc1ccc(N=Nc2c(O)ccc3ccccc23)c(C)c1,"-12% [at 35.3 µM, active compounds read high]",–
C/C=C/C(=O)OCC(C)C,-0.54%,–
CN1CCN(CCCN2c3ccccc3Sc3ccc(C(F)(F)F)cc32)CC1,–,23.9 µM (active)
CC(C)(C)c1cc(CCC(=O)OCCSCCOC(=O)CCc2cc(C(C)(C)C)c(O)c(C(C)(C)C)c2)cc(C(C)(C)C)c1O,"-4.59% [at 35.3 µM, active compounds read high]",–
C=Cc1ccncc1,0.693%,–
CCCCCN=C(N)N/N=C/c1c[nH]c2ccc(OC)cc12,–,7.56 µM (active)
O=C1CCCCCCCCCCCCCC1,–,43.6 µM (active)
CCN(CC)c1ccc(N=Nc2ccccc2)cc1,-22.3%,–
O=C1CCC/C=C\CCCCCCCCCC1,11.5%,–
Brc1cc(Br)cc(Br)c1,-1.62%,–
N#Cc1ccc(C/C(=N/NC(=O)Nc2ccc(OC(F)(F)F)cc2)c2cccc(C(F)(F)F)c2)cc1,-1.53%,–
CSc1nnc(C(C)(C)C)c(=O)[nH]1,2.8%,–
CCOC(=O)OC(=O)OCC,-1.09%,–
CCCCCCCCCC[N+](C)(CCCCCCCCCC)CCC[Si](OC)(OC)OC,–,49 µM (active)
c1ccc2c(c1)-c1ccc3ccc4cccc5cc-2c1c3c45,"20.6% [at 35.3 µM, active compounds read high]",–
O=C(CCCCCCCCc1cccnc1)N1CCC(C=C(c2ccccc2)c2ccccc2)CC1,1.31%,–
CCN(CC)c1ccc(C=O)c(O)c1,0.17%,–
COc1cc(/C=C/C(=O)CC(=O)/C=C/c2ccc(O)c(OC)c2)ccc1O,–,49.3 µM (active)

Structure (SMILES),activity change,Potency
CC(C=O)c1ccccc1 (stereo unspecified),-13.8%,–
C=CC(=O)O[C@H]1C[C@@H]2CC[C@@]1(C)C2(C)C,1.26%,–
CCC1(C)C(=O)N(Cl)C(=O)N1Cl (stereo unspecified),3.88%,–
CN[C@H]1CC[C@@H](c2ccc(Cl)c(Cl)c2)c2ccc(S(N)(=O)=O)cc21,–,24.5 µM (active)
CC/C=C(\C)C=O,-13.1%,–
O=C(Nc1ccc([N+](=O)[O-])cc1)Nc1ccc([N+](=O)[O-])cc1 (tested in a mixture with another compound),"3.15% [at 35.3 µM, active compounds read high]",–
O=C(NCc1ncc(C(F)(F)F)cc1Cl)c1c(Cl)cccc1Cl,18.6%,–
CCCCCCCCCCCCS(=O)(=O)Cl,"2.57% [at 15.8 µM, active compounds read high]",–
Cc1cccc2c1ccc1ccccc12,17.6%,–
CC(=O)CC(N)=O,-15.1%,–
CCc1cccc(C)c1N(C(=O)C(=O)O)C(C)COC (stereo unspecified),-5.39%,–
CCC(=O)OC/C=C(\C)CCC=C(C)C,-1.29%,–
CCCCC/C=C\C=C\C(=O)OCC,7.54%,–
CCCC(C)C=O (stereo unspecified),-1.42%,–
C=Cc1ccc(O)c(OC)c1,7.49%,–
Cc1cc(Br)ccc1NC(=O)CCl,1.79%,–
CC(=O)[C@]1(O)Cc2c(O)c3c(c(O)c2[C@@H](O[C@H]2C[C@H](N)[C@H](O)[C@H](C)O2)C1)C(=O)c1ccccc1C3=O,"23% [at 35.3 µM, active compounds read high]",–
c1ccc2cc3c4ccccc4c4ccccc4c3cc2c1,2.16%,–
